The list is not random: actives were taken first. Their share in the collection is about 4.1%.
ssDAF12 agonist: S. stercoralis DAF-12 nuclear receptor activators, primary screen, cell-based, luminescence, HEK293, GRIP1 co-expression, lit1-tk-luc | 1% of 370,000 active | AID 652126, 2013 | activation, % at 6.8 µM | HEK293 ssDAF-12/GRIP1 lit1-tk-luc reporter; % of 3 µM dafachronic acid response | Nuclear hormone receptor DAF-12 (Strongyloides stercoralis);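 active = activation above the mean over all tested compounds plus 3 SD, cut at about 0.9% in these data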;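 also: 0% = DMSO-only wells and 100% = 3 µM delta7-dafachronic acid wells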
DAX1 inh-1: DAX1 (NR0B1) inhibitors on StAR promoter, primary screen, cell-based, luminescence, SF-1 (NR5A1), full-length DAX-1; HEK293T StAR-luciferase reporter, SF-1/DAX-1 repression relief; inhibition, % at 6.8 µM; 1.1% of 370,000 active; AID 652010, 2013;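 active = inhibition above the mean over all tested compounds plus 3 SD, cut at about 3.6% in these data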;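 also: 0% = DAX-1 cells with DMSO and 100% = cells lacking DAX-1 with DMSO; higher inhibition means more luminescence from relief of DAX-1 repression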
hgDAF-12 ag: H. glycines DAF-12 receptor agonists, primary screen, cell-based, luminescence, HEK293, GAL4 fusion, UAS-luciferase. Nuclear hormone receptor DAF-12 (Heterodera glycines), GAL4 fusion. HEK293 GAL4-hgDAF12 UAS-luciferase reporter, agonist luminescence; normalized to butyrate control. activation, % at 6.8 µM. 1.8% of 370,000 active;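 active = activation above a cutoff set at the mean of all screened compounds plus 3 SD, cut at about 10% in these data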;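 also: 0% = DMSO wells and 100% = sodium butyrate wells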
DAX1 inh-2: DAX1 (NR0B1) inhibitors, primary screen, cell-based, HEK293, Gal4-DAX1, luciferase luminescence; Nuclear receptor subfamily 0 group B member 1 (Homo sapiens), P51843; HEK293 Gal4-DAX1 luciferase reporter; inhibition, % at 6.75 µM; 0.99% of 340,000 active; AID 504766, 2011;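 active = inhibition above the mean over all tested compounds plus 3 SD, cut at about 4.2% in these data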;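 also: 0% = DAX1-transfected cells with DMSO and 100% = empty-vector control cells with DMSO; inhibition shows as a rise in luminescence from relieved DAX1 repression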
Target sequence (P51843 207-470 limits assumed): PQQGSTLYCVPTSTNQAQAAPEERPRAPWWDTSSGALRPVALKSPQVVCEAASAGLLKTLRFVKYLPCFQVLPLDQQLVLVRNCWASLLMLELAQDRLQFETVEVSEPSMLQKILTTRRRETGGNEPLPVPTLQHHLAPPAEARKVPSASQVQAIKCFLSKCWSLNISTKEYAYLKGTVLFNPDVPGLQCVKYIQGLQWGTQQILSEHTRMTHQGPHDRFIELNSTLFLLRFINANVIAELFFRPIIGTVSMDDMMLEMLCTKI
hcDAF12 agonist: H. contortus DAF-12 nuclear receptor activators, primary screen, cell-based, luminescence, HEK293, lit1-tk-luc reporter; HEK293 hcDAF-12 lit1-tk-luc reporter; 0% DMSO, 100% Δ7-dafachronic acid; activation, % at 6.8 µM; 1.4% of 370,000 active; AID 652067, 2013;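 active = activation above the mean of all tested compounds plus 3 SD, cut at about 5.5% in these data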;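 also: 100% = response to 3 µM Δ7-dafachronic acid high control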
The depositor's hits bear a star; · = no result shown.

SMILES	ssDAF12 agonist	DAX1 inh-1	hgDAF-12 ag	DAX1 inh-2	hcDAF12 agonist
Cc1ccc(Cc2c(-c3ccc(C#N)cc3)nc3c(C)cc(Br)cn23)cc1	1.0*	0	4	·	0
COc1ccccc1CC(=O)Nc1cc(C)ccn1	1.3*	1	6	0	5
C[C@H]1COc2c3ccccc3nn21	-1	2	0	·	2
O=C(CSc1nnc(COc2ccccc2)n1-c1ccc(Cl)cc1)Nc1ccccc1-c1ccccc1	-1	-1	0	·	-2
COc1ccccc1/C=C/C(=O)NC(=S)N1CCN(C)CC1	-2	3.9*	0	3	0
O=C(NC1CCCCCC1)c1ccc(CN2CCOCC2)cc1	0	1	8	4.6*	3
CC1=NN(c2ccccc2C)C(=O)C1	1.9*	0	0	1	0
COC(=O)C1CN(Cc2ccc(F)cc2)CCS(=O)(=O)N1Cc1ccc(C(F)(F)F)cc1 (centres undefined)	-2	-1	-2	·	-2
Cc1ccccc1NC(=O)CN1CCN(c2nc(-c3ccccc3)cs2)CC1	-1	-1	1	·	-3
Fc1ccccc1-c1nc(-c2ccncc2)no1	1.1*	1	10	4.8*	4
Nc1[nH]c(C(=O)c2ccc(Br)cc2)c(-c2ccc(Cl)cc2Cl)c1C(=O)NCCc1c[nH]c2ccccc12	1.1*	0	1	·	1
CC(=O)c1sc(NC(=O)c2cccs2)nc1C	-1	0	2	2	-1
O=C(N/N=C/c1ccccc1[N+](=O)[O-])c1cnccn1	0	1	2	4.3*	-2
O=C1CCc2cc(S(=O)(=O)Nc3ccccc3Cl)ccc2N1	-1	2	0	1	-1
Cc1cc(C(F)(F)Cl)n2ncc(-c3ccccn3)c2n1	1.2*	0	0	2	2
CCc1ccc(NC(=S)N2CCCCCCC2)cc1	0	3	11*	1	0
CCNC(=O)CSc1nc(-c2ccc(F)cc2)cs1	-1	2	2	-1	-1
COC(=O)c1ccc(NC(=O)Nc2ccccc2C)cc1	-2	0	12*	-1	-2
Cc1ccccc1CN[C@@H]1CC[C@@]23CCCN2C(=O)CCC[C@H]3C1	-1	·	-3	·	1
O=C(NCc1ccccc1Cl)C1CCN(S(=O)(=O)N2CCCCCC2)CC1	-1	0	-2	4.8*	-2
CC1CCN(c2ccc(C(=O)O)cc2NS(=O)(=O)c2ccc(Cl)s2)CC1	-1	0	-3	·	-1
CC1CCc2c(sc(NC(=O)c3nc4ncccn4n3)c2C#N)C1 (centres undefined)	-1	0	4	4.4*	-2
O=S1(=O)c2cc(Cl)ccc2N2CCC[C@@H]2CN1Cc1ccc(Cl)c(Cl)c1	0	-1	3	·	0
C=CCOc1ccc(C(=O)NC2CCCCC2)cc1	-1	1	10*	1	4
CC(=O)n1cc(Nc2ccccc2C(=O)O)c2ccccc21	0.9*	1	2	0	2
SMILES	ssDAF12 agonist	DAX1 inh-1	hgDAF-12 ag	DAX1 inh-2	hcDAF12 agonist
Cc1cc(NC(=O)CSc2nc3sc4c(c3c(=O)n2C)CCCC4)no1	-1	0	-4	0	-2
N#Cc1ccc(OCCCN2CCC(C(O)(C3=CCCC3)c3ccccc3)CC2)cc1 (centres undefined)	-1	-1	3	·	0
COCC(C)N=C1NN=C(c2ccc(NC(C)=O)cc2)CS1 (centres undefined)	-1	-1	5	0	0
CCCOc1ccc(-c2nnc(-c3ccncc3)o2)cc1	-1	1	11*	3	1
COc1cc(/C=C/c2nc3ccccc3c(=O)[nH]2)cc(OC)c1OC	-1	0	5	-3	-1
CC(C)(C)c1cc(NCCCn2ccnc2)n2ncc(-c3ccc(Cl)cc3)c2n1	-1	0	10*	1	1
Cn1c(-c2ncc(F)cc2F)cc2onc(-c3c(F)cccc3Cl)c2c1=O	1.3*	1	10	6.4*	9.3*
COC(=O)C1CN(Cc2cn(Cc3ccccc3)nn2)CCS(=O)(=O)N1Cc1ccccc1 (centres undefined)	-2	0	-1	·	-3
CCOC(=O)[C@]12CCCCC/C=C\1N(Cc1ccc(OC)cc1)C(=O)[C@H]2CC(=O)NCc1cccc2ccccc12	-1	0	0	·	-1
O=C(CN1CCOCC1)N/N=C/c1cc2ccccc2nc1Cl	0	0	0	1	0
Cc1ccc(C(c2c(C)nn(-c3ccccc3)c2N)c2c(C)nn(-c3ccccc3)c2N)cc1	-1	0	3	-1	0
N#Cc1ccccc1OCC(=O)OCC(=O)NC1CCCCC1	-1	2	4	0	2
O=C1CC(c2ccc(S(=O)(=O)NCCOc3ccccc3)cc2)CN1 (centres undefined)	-1	0	-1	0	-3
O=S1(=O)N[C@H](Cc2ccccc2)COc2cccc(F)c21	-1	1	-1	·	-1
COc1cccc(/C=N/n2c(SC)nnc2-c2ccccc2)c1O	-1	-1	-1	4.6*	1
CCN(CC)CCn1c2c(c(SCC(=O)Nc3nc4ccccc4s3)nc1=O)CCC2	0	4	8	-1	5.8*
Cn1c(N2CCOCC2)c(/C=N/O)c2ccccc21	0	0	1	7.5*	5
Cc1ccc(NC(=O)c2cnccn2)cc1	-1	3	7	4	4
COc1ccc(C2Nc3cccc4cccc(c34)N2)cc1	0	0	6	0	5
Cc1nn(-c2ccccc2)c(N)c1N=Nc1ccc(Cl)cc1	-1	2	18*	3	3
O=C(O)c1ccc(/C=N/Nc2ncc(Cl)cc2Cl)cc1	-1	0	3	6.5*	4
O=C(NCc1cccnc1)c1cc(-c2ccccc2)on1	-1	1	12*	2	1
COc1ccc(C(=O)Nc2nccs2)cc1	0	2	10	5.7*	3

Compound activity from PubChem.
